Molecules are shown by their SMILES. Records with an inconclusive call do not appear. Unmarked numbers belong to inactive results. Calls follow the shape of the dose curve; as a rule, active = well fitted cell-killing curve with a large enough effect in the repeat runs; inconclusive = weak or mixed curves, or effect the other way; inactive = flat fitted curve, though single readings scatter.

Experimental findings from PubChem BioAssay (Tox21) are described below.
% is scaled to controls: 0 for no effect and ±100 for the full control effect.

This assay can be described thus: qHTS assay to identify small molecule agonists of the androgen receptor (AR) signaling pathway in the presence of an antagonist - cell viability counter screen (AID 1259379). Also: nearly all actives have a fitted effect of over 25% in size. The settings on record: MDA-kb2 viability, CellTiter-Fluor, 16 h; series mostly up to 92.4 µM; activity change, negative = cytotoxicity: at the top concentration. From the text:
National Center for Advancing Translational Sciences [NCATS]
NIH Chemical Genomics Center [NCGC]
U.S. Environmental Protection Agency [EPA]
National Institutes of Environmental Health Sciences [NIEHS]
National Toxicology Program [NTP]
U.S. Food and Drug Administration [FDA]
Androgen receptor (AR) is an important member of nuclear receptor family. Its signaling plays a critical role in AR-dependent prostate cancer and other androgen related diseases. Considerable attention has been given in the past decades to develop methods to study and screen for the environmental chemicals that have the potential to interfere with metabolic homeostasis, reproduction, developmental and behavioral functions. Therefore AR binding assay for screening against androgen agonists and antagonists can be used to identify potential endocrine disruptors.
MDA-kb2 cells (from ATCC, deposited by Wilson et al.) are human breast carcinoma cells that were stably transfected with a luciferase reporter gene under control of the MMTV promoter that contains response elements for both androgen receptor (AR) and glucocorticoid receptor (GR). This particular screening for measuring luciferase reporter gene activity using MDA-kb2 cells against Tox21 10K library compounds is a confirmation study on agonist mode screening in the presence of AR-antagonist compound (Nilutamide) at 3.0uM final concentration. The cytotoxicity of the compounds was tested in parallel by measuring the cell viability using CellTiter-Fluor assay system (Promega, Madison, WI) in the same wells.
Tox21 Assay Protocol Summary:
MDA-kb2 cells (cells cultured without CO2) were dispensed at 3,000 cells/well in 4uL of culture medium into white wall/solid-bottom 1536-well plates (Corning Life Sciences, Corning, NY) using a Multidrop Combi (Thermo Fisher Scientific Inc., Waltham, MA) dispenser. The assay plates were incubated at 37C and 0% CO2 for 5hr. One uL of 3.0uM (final concentration) Nilutamide or assay buffer was added using two separate tips of Flying Reagent Dispenser (FRD, Aurora Discovery, San Diego, CA). Then 23nL of compounds dissolved in DMSO at 15 concentrations and positive controls were transferred to the assay plates using a Pintool station (Wako, San Diego, CA). The assay plates were incubated at 37C and 0% CO2 for 16 hr. After 15hr incubation at 37C, 1uL/well CellTiter-Fluor reagent (Promega Corporation) was added to each well of the assay plates using FRD. After 1hr incubation at 37C and 0% CO2, the fluorescence signal was measured using a ViewLux plate reader (PerkinElmer, Shelton, CT).
In the case of `CCOc1ccccc1O`, the “activity change, negative = cytotoxicity” value is -45.8%.
For the molecule `Cc1ccc2c(Cl)cc(Cl)c(O)c2n1`, the “activity change, negative = cytotoxicity” value is 4.13% [at 42.5 µM].
To `CC(C)Oc1ccccc1O` belongs 2.37%.
To `CCCCCCCCCCCCSCCOCCO` belongs 2.9% [at 42.5 µM]; to `CCN(CC)CC(=O)OCC(=O)[C@@]1(O)CC[C@H]2[C@@H]3CCC4=CC(=O)CC[C@]4(C)[C@H]3[C@@H](O)C[C@@]21C`, 2.31% [at 42.5 µM].
The result for `CCCCOC(=O)C(C)Oc1ccc(Oc2ccc(C(F)(F)F)cn2)cc1` (stereo not given) reads 2.27%.
Consider `Cc1nc(C)c(C)nc1C`, for which the “activity change, negative = cytotoxicity” value was -4.06%.
To `C=CC(C)CCC=C(C)C` (stereo not given) belongs -1.17%; to `CCOCCn1c(N2CCCN(C)CC2)nc2ccccc21`, -0.0015% [at 42.5 µM].
As for `CCCCCCCCC(=O)OCC(C)OC(=O)CCCCCCCC` (stereo not given), the “activity change, negative = cytotoxicity” value is 5.63%.
To `O=C(OCCOCCOCCOC(=O)c1ccccc1)c1ccccc1` belongs 1.1%.
The result for `CCc1ccc(C(=O)C(C)CN2CCCCC2)cc1` (stereo not given) reads -11% [at 42.5 µM]; that for `Cc1cccc(C)c1NC(=O)CN1CCCC1`, -2.89% [at 42.5 µM].
To `c1ccc(CCNc2nc(-c3ccccc3)cs2)cc1` belongs -2.47% [at 42.5 µM]; to `CC(C)(C)N`, 2.89%.
`CCC(C)C1N=C(C)C(C)S1` (stereo not given): the “activity change, negative = cytotoxicity” value is 2.91%.
Take `O=C(O)c1ccccc1[N+](=O)[O-]`: the “activity change, negative = cytotoxicity” value was -0.0823%.
For `C=CC(=O)OCCCCCCCCCC`, the “activity change, negative = cytotoxicity” value was 0.0815%.
In the case of `CCOC(=O)CC(O)(CC(=O)OCC)C(=O)OCC`, the “activity change, negative = cytotoxicity” value is 0.746%.
The result for `O=C(O)c1ccccc1-n1cc(C(=O)O)c(=O)c2cc(Nc3c(F)cc(F)cc3Cl)c(Cl)cc21` reads 0.0172%.
Regarding `C[C@]12CCC(=O)C=C1[C@@H]1C[C@@H]1[C@H]1[C@@H]3[C@@H]4C[C@@H]4[C@@]4(CCC(=O)O4)[C@@]3(C)CC[C@@H]12`, the “activity change, negative = cytotoxicity” value is -3.65% [at 42.5 µM].
`CCCc1nc(C)c2c(=O)[nH]c(-c3cc(S(=O)(=O)N4CCN(CC)CC4)ccc3OCC)nn12`: the “activity change, negative = cytotoxicity” value is -4.8% [at 42.5 µM].
The result for `C1=COCCC1` reads 0%; that for `C=CC(C)(O)CC/C=C(/C)CCC=C(C)C` (stereo not given), 0.735%; that for `Cc1cc(C)c(C)c(O)c1`, 2%.
To `COc1ccc(C(=O)Nc2ccccc2)cc1[N+](=O)[O-]` belongs -16.3%.
As to `CCc1c(C)[nH]c2c1C(=O)C(CN1CCOCC1)CC2` (stereo not given), the “activity change, negative = cytotoxicity” value was 1.18% [at 42.5 µM].
The result for `c1ccc(CN(Cc2ccccc2)Cc2ccccc2)cc1` reads 1.12%; that for `CC(=O)c1cccnc1`, 2.18%; that for `CC(=O)S[C@H](C(=O)N[C@H]1Cc2ccccc2[C@H]2CCC[C@@H](C(=O)O)N2C1=O)C(C)C`, -0.367%.
The result for `C=CC(O)CCCCC` (stereo not given) reads 2.14%; that for `[O-][n+]1ccc(Cl)cc1`, -1.58%.
Consider `c1ccc(-c2ccc(-c3ccccc3)cc2)cc1`, for which the activity change, negative = cytotoxicity was -0.211% [at 19 µM].
To `CC1=C(C)C(=O)C(C(CCCCCC(=O)O)c2ccccc2)=C(C)C1=O` (stereo not given) belongs -11.9% [at 42.5 µM]; to `COC(=O)C(C)(C)C`, -0.977%; to `CC(C)CCCCCOC(=O)CS`, -3.67%.
The result for `CC(CCl)OC(C)CCl` (stereo not given) reads -1.06%; that for `CC(C)(Cc1c[nH]c2ccccc12)NCC(O)COc1ccccc1C#N` (stereo not given), -14.3% [at 42.5 µM]; that for `O=C(O)COCC(=O)O`, -0.12%.
As to `CCCOC(C)=O`, the “activity change, negative = cytotoxicity” value is -3.16%.
